Measurements taken from PubChem BioAssay AID1159580 (chemical genetic matrix, 2015).
About 2,000 (36%) of roughly 5,500 compounds were called active. About 18% were inconclusive and are not listed. No stated cut-off is given here; in the data, active means normalized growth mostly below about 0.91 (no sharp cut-off); inconclusive means no clear call, values can overlap the other calls; inactive means mostly above about 0.92. This is one part of the list.

Experiment: chemical genetic growth profiling, strain panel (AID 1159580);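 further: tested at 20 µM; growth read once vehicle control cultures reached saturation at 30 °C; 1 = growth at the plate median or of vehicle wells; lower values mean less growth of the strain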
Conditions: S. cerevisiae deletion strains, growth OD

Measured: normalized growth

Cc1c2ccncc2c(C)c2c1[nH]c1ccccc12
active: locus YAL040C, strain CLN3, hits give low values 0.101 | locus YCL061C, strain MRC1 (second series), hits give low values 0.0557 | locus YDR150W, strain NUM1, hits give low values 0.13 | locus YDR363W, strain ESC2, hits give low values 0.153 | locus YER002W, strain NOP16, hits give low values 0.0868 | locus YGR078C, strain PAC10, hits give low values 0.0788 | locus YMR263W, strain SAP30, hits give low values 0.362 | locus YNL128W, strain TEP1, hits give low values 0.083 | locus YNL153C, strain GIM3, hits give low values 0.0799 | locus YNL175C, strain NOP13, hits give low values 0.0703 | locus YNL197C, strain WHI3, hits give low values 0.0671 | locus YNL224C, strain SQS1, hits give low values 0.0631 | locus YOR083W, strain WHI5 (second series), hits give low values 0.079 | locus YPL055C, strain LGE1, hits give low values 0.101
